Measurements as given in ChEMBL document CHEMBL2218924, “A broad activity screen in support of a chemogenomic map for kinase signalling research and drug discovery” (Biochem J, 2013).

Key:
[1] = biological target: Serine/threonine-protein kinase SIK1 (Homo sapiens) (UniProt P57059); settings: at 10 µM
[2] = biological target: SRSF protein kinase 2 (Homo sapiens) (UniProt P78362); settings: at 10 µM
[3] = biological target: T1, Mitogen-activated protein kinase kinase kinase 7 (Homo sapiens) (UniProt O43318); settings: at 10 µM
T1 sequence (whole entry): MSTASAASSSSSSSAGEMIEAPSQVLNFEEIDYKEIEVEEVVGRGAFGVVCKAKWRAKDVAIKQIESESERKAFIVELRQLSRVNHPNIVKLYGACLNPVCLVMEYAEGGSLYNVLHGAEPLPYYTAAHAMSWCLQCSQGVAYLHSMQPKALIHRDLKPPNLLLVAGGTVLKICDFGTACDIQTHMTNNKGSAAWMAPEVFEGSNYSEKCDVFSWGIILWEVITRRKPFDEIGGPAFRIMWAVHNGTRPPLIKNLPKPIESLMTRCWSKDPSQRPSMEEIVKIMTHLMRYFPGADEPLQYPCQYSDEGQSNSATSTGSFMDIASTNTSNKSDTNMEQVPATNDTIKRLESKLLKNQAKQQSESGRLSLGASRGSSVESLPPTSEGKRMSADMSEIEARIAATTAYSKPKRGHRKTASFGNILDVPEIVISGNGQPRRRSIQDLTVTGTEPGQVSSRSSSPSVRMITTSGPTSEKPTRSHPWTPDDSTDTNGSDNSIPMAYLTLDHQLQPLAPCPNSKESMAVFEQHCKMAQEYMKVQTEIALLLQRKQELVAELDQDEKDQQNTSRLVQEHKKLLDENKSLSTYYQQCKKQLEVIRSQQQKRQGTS

[4] = biological target: T2, Serine/threonine-protein kinase TAO2 (Homo sapiens) (UniProt Q9UL54); settings: at 10 µM
T2 sequence (whole entry): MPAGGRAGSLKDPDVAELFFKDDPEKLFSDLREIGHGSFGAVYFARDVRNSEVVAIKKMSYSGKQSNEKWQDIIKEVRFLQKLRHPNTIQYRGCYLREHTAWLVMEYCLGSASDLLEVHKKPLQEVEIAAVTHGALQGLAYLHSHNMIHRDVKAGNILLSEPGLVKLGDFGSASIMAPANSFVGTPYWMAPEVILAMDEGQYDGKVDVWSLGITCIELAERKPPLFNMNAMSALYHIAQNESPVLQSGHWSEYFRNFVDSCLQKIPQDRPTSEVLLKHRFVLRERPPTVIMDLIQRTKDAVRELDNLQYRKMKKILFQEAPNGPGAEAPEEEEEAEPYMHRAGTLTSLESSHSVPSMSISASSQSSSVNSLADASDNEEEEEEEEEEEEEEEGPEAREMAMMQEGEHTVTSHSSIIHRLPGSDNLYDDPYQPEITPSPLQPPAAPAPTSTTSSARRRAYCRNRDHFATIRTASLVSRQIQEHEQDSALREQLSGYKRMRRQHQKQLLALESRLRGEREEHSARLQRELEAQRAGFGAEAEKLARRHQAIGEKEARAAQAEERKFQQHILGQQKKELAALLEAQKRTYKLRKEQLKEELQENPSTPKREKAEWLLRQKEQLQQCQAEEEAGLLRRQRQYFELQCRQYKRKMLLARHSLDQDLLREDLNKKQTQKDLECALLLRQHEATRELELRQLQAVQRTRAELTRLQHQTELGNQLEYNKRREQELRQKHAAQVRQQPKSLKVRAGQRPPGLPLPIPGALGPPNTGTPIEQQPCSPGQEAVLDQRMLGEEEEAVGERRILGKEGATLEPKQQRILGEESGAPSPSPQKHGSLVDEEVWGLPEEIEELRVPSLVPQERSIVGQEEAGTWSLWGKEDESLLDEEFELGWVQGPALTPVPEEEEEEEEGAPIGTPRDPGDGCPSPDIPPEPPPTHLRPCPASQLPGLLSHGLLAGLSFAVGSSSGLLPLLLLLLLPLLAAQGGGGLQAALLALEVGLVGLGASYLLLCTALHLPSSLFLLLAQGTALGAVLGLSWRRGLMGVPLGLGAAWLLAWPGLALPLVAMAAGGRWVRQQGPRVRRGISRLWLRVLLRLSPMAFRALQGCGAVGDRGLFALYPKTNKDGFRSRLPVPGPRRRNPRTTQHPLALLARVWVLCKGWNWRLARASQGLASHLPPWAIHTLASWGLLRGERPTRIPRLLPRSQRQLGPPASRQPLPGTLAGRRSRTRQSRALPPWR

[5] = biological target: Serine/threonine-protein kinase 33 (Homo sapiens) (UniProt Q9BYT3); settings: at 1 µM
Chain of Serine/threonine-protein kinase 33 (Homo sapiens) (Q9BYT3 whole entry, looked up): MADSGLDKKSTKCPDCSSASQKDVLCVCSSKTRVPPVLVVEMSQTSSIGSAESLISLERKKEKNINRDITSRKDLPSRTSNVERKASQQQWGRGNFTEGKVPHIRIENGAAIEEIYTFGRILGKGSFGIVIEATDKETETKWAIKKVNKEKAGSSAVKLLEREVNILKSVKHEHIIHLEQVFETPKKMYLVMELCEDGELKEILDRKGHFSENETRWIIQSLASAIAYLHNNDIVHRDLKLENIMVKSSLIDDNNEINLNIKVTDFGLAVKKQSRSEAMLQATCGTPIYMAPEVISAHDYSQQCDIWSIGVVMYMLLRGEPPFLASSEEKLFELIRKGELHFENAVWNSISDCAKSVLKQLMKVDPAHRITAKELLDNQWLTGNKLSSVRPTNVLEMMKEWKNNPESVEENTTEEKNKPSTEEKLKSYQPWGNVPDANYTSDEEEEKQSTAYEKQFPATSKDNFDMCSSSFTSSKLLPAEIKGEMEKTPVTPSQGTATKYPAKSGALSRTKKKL

[6] = biological target: Serine/threonine-protein kinase 33 (Homo sapiens) (UniProt Q9BYT3); settings: at 10 µM
[7] = biological target: Tyrosine-protein kinase SYK (Homo sapiens) (UniProt P43405); settings: at 10 µM
[8] = biological target: T1, Mitogen-activated protein kinase kinase kinase 7 (Homo sapiens); settings: at 1 µM
[9] = biological target: T3, Serine/threonine-protein kinase TAO1 (Homo sapiens) (UniProt Q7L7X3); settings: at 1 µM
T3 sequence (whole entry): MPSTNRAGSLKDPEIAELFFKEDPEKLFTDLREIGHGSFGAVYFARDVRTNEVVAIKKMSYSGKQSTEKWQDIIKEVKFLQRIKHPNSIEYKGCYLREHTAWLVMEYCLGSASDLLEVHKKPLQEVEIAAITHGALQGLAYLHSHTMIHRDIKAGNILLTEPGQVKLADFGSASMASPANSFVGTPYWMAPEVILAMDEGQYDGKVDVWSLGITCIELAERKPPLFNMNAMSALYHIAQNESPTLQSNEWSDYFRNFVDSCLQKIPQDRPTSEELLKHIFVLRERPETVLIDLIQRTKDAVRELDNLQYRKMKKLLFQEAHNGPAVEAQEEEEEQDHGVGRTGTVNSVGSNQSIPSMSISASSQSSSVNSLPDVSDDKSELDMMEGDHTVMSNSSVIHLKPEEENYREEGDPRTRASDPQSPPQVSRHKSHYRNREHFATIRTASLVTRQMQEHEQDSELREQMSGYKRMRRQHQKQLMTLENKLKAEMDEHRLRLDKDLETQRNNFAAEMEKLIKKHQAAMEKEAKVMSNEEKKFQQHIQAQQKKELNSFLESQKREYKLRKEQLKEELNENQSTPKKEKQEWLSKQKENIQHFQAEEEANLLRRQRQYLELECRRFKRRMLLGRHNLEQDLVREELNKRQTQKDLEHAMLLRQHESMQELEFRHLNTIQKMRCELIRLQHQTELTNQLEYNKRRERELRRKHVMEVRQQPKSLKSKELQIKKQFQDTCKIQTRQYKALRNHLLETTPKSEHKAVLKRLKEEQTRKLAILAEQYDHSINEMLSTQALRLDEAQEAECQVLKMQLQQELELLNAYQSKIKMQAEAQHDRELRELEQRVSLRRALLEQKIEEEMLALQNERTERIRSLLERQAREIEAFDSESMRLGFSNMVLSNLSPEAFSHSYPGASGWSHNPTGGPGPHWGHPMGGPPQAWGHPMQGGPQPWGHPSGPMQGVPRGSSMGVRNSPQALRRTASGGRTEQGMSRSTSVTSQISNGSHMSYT

[10] = biological target: T3, Serine/threonine-protein kinase TAO1 (Homo sapiens); settings: at 10 µM
[11] = biological target: T2, Serine/threonine-protein kinase TAO2 (Homo sapiens); settings: at 1 µM
[12] = biological target: T4, Serine/threonine-protein kinase TAO3 (Homo sapiens) (UniProt Q9H2K8); settings: at 1 µM
T4 sequence (whole entry): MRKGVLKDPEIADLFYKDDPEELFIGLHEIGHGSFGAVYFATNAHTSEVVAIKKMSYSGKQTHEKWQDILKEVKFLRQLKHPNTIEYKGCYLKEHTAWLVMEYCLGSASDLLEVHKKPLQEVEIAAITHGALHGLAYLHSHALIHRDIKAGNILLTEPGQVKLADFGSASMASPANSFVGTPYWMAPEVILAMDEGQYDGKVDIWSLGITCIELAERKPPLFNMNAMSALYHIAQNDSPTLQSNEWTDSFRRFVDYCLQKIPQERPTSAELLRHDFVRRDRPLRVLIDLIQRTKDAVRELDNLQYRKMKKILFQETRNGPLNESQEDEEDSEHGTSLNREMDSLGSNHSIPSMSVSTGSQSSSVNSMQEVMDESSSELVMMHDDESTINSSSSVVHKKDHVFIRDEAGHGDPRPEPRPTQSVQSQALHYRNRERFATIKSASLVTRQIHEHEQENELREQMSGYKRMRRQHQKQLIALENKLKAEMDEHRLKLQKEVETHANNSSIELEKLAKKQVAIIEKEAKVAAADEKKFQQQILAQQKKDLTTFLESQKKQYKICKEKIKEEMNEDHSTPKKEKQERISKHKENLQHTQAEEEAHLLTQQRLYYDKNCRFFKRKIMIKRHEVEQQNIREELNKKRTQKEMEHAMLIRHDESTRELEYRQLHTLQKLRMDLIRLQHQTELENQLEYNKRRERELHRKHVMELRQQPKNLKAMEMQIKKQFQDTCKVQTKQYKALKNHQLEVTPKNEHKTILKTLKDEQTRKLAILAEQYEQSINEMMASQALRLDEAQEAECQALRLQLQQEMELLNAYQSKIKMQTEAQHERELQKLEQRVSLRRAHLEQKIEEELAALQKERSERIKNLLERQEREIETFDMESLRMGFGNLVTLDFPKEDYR

[13] = biological target: T4, Serine/threonine-protein kinase TAO3 (Homo sapiens); settings: at 10 µM
[14] = biological target: T5, Serine/threonine-protein kinase TBK1 (Homo sapiens) (UniProt Q9UHD2); settings: at 1 µM
T5 sequence (whole entry): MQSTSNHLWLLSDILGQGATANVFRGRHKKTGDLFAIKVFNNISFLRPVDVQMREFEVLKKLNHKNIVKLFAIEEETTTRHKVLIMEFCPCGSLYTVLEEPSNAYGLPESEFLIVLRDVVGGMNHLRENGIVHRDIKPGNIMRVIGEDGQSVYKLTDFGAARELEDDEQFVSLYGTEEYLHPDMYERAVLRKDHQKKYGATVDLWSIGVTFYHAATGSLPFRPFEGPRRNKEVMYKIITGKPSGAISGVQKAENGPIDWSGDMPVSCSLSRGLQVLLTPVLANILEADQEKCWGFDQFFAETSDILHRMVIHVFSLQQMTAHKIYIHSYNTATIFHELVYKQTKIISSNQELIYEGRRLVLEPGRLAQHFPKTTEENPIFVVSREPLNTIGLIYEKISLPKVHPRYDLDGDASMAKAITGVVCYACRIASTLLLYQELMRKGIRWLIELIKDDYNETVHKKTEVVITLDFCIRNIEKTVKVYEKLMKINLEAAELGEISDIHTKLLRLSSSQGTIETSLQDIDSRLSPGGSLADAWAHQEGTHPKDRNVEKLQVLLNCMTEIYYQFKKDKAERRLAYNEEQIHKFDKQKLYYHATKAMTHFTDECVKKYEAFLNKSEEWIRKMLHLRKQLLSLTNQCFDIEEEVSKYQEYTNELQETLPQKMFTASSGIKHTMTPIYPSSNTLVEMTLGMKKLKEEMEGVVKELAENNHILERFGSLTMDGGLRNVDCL

[15] = biological target: Serine/threonine-protein kinase PLK2 (Homo sapiens) (UniProt Q9NYY3); settings: at 1 µM
Chain of Serine/threonine-protein kinase PLK2 (Homo sapiens) (Q9NYY3 whole entry, looked up): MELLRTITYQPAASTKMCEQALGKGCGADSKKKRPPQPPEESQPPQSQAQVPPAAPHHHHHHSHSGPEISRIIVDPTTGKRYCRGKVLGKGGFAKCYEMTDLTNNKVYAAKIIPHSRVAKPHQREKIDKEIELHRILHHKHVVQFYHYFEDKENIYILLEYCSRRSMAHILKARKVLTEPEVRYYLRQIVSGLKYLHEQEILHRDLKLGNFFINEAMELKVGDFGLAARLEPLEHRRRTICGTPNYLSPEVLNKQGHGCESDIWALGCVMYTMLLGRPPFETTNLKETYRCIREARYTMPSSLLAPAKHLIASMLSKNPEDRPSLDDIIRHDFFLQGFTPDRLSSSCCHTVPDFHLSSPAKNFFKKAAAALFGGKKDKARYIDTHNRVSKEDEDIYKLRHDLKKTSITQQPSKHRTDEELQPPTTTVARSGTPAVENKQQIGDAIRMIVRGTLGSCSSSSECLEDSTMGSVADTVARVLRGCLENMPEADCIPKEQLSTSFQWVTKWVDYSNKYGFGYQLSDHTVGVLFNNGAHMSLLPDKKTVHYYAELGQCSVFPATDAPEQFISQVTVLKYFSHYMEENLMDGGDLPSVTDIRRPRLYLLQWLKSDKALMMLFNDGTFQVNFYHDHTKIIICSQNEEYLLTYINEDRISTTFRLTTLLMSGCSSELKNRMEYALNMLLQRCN

[16] = biological target: Serine/threonine-protein kinase PLK2 (Homo sapiens) (UniProt Q9NYY3); settings: at 10 µM
[17] = biological target: Tyrosine-protein kinase SYK (Homo sapiens) (UniProt P43405); settings: at 1 µM
[18] = biological target: SRSF protein kinase 2 (Homo sapiens) (UniProt P78362); settings: at 1 µM
[19] = biological target: SRSF protein kinase 1 (Homo sapiens) (UniProt Q96SB4); settings: at 1 µM
Chain of SRSF protein kinase 1 (Homo sapiens) (Q96SB4 whole entry): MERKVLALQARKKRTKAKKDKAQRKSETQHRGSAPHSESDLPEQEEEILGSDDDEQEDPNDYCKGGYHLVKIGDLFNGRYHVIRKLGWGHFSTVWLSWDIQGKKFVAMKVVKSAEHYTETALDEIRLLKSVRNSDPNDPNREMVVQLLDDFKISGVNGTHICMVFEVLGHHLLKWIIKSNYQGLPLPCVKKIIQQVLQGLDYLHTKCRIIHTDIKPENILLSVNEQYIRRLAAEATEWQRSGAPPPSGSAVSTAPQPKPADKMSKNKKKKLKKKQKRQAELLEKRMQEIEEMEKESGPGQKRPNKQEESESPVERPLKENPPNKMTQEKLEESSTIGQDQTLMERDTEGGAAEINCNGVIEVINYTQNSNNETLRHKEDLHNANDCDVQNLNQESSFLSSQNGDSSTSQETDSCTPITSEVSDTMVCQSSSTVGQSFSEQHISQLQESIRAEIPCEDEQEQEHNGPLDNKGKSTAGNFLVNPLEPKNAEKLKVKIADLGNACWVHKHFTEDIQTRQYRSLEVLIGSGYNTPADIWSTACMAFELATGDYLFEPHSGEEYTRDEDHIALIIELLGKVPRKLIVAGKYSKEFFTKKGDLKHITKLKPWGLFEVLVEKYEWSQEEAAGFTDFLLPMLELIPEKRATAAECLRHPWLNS

[20] = biological target: SRSF protein kinase 1 (Homo sapiens) (UniProt Q96SB4); settings: at 10 µM

Chain of Serine/threonine-protein kinase SIK1 (Homo sapiens) (P57059 whole entry): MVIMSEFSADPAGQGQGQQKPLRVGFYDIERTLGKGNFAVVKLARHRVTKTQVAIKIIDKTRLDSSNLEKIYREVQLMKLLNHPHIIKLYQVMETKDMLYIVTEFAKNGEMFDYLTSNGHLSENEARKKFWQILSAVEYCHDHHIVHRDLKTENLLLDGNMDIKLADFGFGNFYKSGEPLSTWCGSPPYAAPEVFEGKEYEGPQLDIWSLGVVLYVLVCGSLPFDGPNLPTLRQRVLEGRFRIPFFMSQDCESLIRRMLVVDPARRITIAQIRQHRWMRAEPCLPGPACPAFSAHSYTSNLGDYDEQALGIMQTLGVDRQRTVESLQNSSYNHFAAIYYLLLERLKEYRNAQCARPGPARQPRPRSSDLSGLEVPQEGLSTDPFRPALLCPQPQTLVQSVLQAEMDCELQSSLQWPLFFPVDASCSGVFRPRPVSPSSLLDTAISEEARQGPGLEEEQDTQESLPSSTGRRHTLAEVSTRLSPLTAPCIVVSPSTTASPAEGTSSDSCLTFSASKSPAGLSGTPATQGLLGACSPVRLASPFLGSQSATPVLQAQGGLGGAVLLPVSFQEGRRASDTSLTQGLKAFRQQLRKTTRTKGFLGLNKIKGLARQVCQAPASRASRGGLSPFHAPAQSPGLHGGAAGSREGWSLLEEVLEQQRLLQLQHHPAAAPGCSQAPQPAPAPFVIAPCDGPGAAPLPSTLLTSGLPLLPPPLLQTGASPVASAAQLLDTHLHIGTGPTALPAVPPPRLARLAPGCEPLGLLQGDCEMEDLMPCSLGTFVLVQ
Chain of SRSF protein kinase 2 (Homo sapiens) (P78362 whole entry, looked up): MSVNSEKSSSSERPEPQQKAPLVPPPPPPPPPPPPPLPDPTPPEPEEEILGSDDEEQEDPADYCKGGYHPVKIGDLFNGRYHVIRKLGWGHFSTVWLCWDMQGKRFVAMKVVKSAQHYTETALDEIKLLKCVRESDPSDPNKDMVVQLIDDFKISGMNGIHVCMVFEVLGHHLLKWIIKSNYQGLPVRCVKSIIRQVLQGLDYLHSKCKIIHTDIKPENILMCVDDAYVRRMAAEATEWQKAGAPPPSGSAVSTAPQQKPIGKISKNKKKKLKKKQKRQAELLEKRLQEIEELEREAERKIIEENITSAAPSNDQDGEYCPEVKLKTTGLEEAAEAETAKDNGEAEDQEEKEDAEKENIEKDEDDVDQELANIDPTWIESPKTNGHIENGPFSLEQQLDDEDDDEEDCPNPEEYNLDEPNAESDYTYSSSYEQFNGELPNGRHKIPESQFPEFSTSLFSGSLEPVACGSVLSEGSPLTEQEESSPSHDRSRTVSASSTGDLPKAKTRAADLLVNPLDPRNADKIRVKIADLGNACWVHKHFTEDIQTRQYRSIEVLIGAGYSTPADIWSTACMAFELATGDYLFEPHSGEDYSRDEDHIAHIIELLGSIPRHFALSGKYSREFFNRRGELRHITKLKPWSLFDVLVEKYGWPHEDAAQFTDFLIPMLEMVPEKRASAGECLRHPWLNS

SMILES | residual activity [1] | residual activity [2] | residual activity [3] | residual activity [4] | residual activity [5] | residual activity [6] | residual activity [7] | residual activity [8] | residual activity [9] | residual activity [10] | residual activity [11] | residual activity [12] | residual activity [13] | residual activity [14] | residual activity [15] | residual activity [16] | residual activity [17] | residual activity [18] | residual activity [19] | residual activity [20]
Nc1nccc(-c2c(-c3ccc(F)cc3)ncn2C2CCNCC2)n1 | 54% | 70% | 79% | 80% |  |  |  |  |  |  |  |  |  |  |  |  |  |  |  | 
CC(C)[C@H](CO)Nc1nc(Nc2cc(N)cc(Cl)c2)c2ncn(C(C)C)c2n1 | 18% |  | 30% | 73% | 96% | 62% | 73% | 85% | 92% | 52% | 88% | 93% | 54% | 97% |  |  |  |  |  | 
N#C/C(=C1/Nc2ccccc2S1)c1ccnc(NCCc2cccnc2)n1 | 78% |  |  | 24% |  |  |  |  |  |  | 68% | 84% | 37% | 71% | 97% | 71% |  |  |  | 
c1ccc(-c2cnc(Nc3ccc(OCCN4CCCC4)cc3)s2)cc1 | 10% |  | 74% | 21% |  |  | 72% |  | 82% | 28% | 81% | 82% | 27% | 70% |  |  | 129% |  |  | 
O=C1Nc2ccccc2/C1=C\c1c(Cl)[nH]c2ccccc12 |  | 83% | 77% | 44% | 99% | 85% |  | 99% |  | 63% |  | 85% | 40% | 72% | 99% | 80% |  | 100% |  | 
CC(C)N(CCC(=O)c1ccc2ccccc2c1)Cc1ccccc1 |  | 85% | 86% | 88% |  |  |  | 87% |  |  | 100% |  |  | 52% |  |  | 127% |  |  | 
COc1cc2nccc(Oc3ccc(NC(=O)Nc4cc(C)on4)c(Cl)c3)c2cc1OC |  |  |  | 43% | 81% | 73% |  |  |  | 52% | 73% | 82% | 57% | 82% | 105% | 98% |  | 99% | 98% | 
O=C(NC(NC(=S)Nc1ccc(F)c([N+](=O)[O-])c1)C(Cl)(Cl)Cl)C(c1ccccc1)c1ccccc1 (stereo unspecified) |  | 98% | 92% | 92% | 98% | 91% |  |  | 93% | 83% | 91% | 96% | 90% | 96% | 90% | 87% |  |  |  | 92%
NC(=O)c1ccc(-c2nc(-c3ccc4c(c3)OCCO4)c(-c3ccccn3)[nH]2)cc1 |  | 95% |  | 93% |  |  |  |  | 96% | 80% | 100% |  |  | 83% | 93% | 100% |  | 91% |  | 
